Assay results from ChEMBL document CHEMBL1961873, “Compounds: GSK PKIS; Assays: Nanosyn kinase panel” (2012).

Tests used:
[1] = target: 5'-AMP-activated protein kinase catalytic subunit alpha-2 (Homo sapiens) (UniProt P54646); conditions: at 1 µM
[2] = target: T1, NUAK family SNF1-like kinase 1 (Homo sapiens) (UniProt O60285); conditions: at 0.1 µM
T1 sequence (whole entry): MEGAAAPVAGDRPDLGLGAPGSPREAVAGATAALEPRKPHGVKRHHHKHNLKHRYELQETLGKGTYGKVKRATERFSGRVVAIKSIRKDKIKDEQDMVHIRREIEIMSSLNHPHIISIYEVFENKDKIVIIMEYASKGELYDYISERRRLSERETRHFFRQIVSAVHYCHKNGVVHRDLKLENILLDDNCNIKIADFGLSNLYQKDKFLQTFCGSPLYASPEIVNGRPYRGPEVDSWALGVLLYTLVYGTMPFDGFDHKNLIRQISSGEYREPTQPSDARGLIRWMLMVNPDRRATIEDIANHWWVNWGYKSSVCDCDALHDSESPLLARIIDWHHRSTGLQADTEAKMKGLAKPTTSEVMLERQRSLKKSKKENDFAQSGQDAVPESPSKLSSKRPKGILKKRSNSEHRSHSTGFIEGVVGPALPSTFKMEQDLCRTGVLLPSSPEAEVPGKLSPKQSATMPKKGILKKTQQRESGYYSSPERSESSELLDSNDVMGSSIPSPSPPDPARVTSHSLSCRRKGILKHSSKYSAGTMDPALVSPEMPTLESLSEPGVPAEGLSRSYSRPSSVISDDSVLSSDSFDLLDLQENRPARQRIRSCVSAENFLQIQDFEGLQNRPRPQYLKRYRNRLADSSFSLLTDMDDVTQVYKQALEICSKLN

[3] = target: T1, NUAK family SNF1-like kinase 1 (Homo sapiens); conditions: at 1 µM
[4] = target: T2, Serine/threonine-protein kinase BRSK1 (Homo sapiens) (UniProt Q8TDC3); conditions: at 0.1 µM
T2 sequence (whole entry): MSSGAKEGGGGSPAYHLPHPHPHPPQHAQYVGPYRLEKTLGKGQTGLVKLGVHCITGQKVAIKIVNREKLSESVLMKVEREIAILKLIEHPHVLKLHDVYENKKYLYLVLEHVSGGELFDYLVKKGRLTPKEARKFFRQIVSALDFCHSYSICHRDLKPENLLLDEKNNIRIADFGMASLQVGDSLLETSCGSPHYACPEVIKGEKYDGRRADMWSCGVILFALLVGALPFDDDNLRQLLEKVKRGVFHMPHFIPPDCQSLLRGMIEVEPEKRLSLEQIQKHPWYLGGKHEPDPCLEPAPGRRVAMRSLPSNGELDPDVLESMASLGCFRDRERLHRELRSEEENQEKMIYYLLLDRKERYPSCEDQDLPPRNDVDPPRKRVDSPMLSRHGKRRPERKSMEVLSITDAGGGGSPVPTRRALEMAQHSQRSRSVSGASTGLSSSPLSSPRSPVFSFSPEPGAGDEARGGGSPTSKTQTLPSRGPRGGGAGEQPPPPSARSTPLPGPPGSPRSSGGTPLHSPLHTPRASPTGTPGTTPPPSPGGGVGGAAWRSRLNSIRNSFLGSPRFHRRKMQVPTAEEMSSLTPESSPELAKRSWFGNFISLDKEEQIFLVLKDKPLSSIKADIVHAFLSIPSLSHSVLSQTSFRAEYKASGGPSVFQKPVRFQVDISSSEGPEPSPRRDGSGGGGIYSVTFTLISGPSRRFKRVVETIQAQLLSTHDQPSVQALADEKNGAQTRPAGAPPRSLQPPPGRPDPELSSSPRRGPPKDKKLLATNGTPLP

[5] = target: T2, Serine/threonine-protein kinase BRSK1 (Homo sapiens); conditions: at 1 µM
[6] = target: T3, Serine/threonine-protein kinase BRSK2 (Homo sapiens) (UniProt Q8IWQ3); conditions: at 0.1 µM
T3 sequence (whole entry): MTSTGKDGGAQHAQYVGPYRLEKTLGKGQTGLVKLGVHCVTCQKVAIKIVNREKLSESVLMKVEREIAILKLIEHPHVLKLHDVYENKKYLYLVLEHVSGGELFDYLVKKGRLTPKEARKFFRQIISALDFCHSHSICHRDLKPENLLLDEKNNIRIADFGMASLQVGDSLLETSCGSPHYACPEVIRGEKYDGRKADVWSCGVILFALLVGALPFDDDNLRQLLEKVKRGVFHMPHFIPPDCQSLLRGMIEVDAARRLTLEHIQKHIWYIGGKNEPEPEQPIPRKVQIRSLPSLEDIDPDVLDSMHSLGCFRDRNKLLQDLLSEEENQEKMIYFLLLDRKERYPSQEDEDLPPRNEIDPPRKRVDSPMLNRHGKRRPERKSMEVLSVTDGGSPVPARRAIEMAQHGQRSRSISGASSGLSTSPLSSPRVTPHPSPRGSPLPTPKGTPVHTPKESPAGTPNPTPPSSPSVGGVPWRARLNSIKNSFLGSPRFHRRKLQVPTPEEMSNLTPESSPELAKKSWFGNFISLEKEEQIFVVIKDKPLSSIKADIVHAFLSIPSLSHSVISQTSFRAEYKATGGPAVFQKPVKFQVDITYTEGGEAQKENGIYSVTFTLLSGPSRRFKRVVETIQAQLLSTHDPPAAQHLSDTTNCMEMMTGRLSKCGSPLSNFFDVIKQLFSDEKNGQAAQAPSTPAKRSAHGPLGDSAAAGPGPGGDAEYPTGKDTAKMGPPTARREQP

[7] = target: T3, Serine/threonine-protein kinase BRSK2 (Homo sapiens); conditions: at 1 µM
[8] = target: Calcium/calmodulin-dependent protein kinase type 1D (Homo sapiens) (UniProt Q8IU85); conditions: at 0.1 µM
Chain of Calcium/calmodulin-dependent protein kinase type 1D (Homo sapiens) (Q8IU85 whole entry, looked up): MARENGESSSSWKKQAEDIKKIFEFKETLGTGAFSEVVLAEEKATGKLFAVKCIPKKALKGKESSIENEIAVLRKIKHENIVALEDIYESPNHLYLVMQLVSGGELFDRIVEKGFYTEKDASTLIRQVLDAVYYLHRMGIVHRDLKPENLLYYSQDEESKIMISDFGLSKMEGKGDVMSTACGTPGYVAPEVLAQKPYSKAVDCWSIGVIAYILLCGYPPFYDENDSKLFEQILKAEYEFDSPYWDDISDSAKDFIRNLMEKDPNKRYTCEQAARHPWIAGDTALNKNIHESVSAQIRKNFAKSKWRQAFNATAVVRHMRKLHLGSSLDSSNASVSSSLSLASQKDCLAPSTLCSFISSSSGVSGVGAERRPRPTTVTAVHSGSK

[9] = target: Calcium/calmodulin-dependent protein kinase type 1D (Homo sapiens) (UniProt Q8IU85); conditions: at 1 µM
[10] = target: Calcium/calmodulin-dependent protein kinase type II subunit alpha (Homo sapiens) (UniProt Q9UQM7); conditions: at 0.1 µM
Chain of Calcium/calmodulin-dependent protein kinase type II subunit alpha (Homo sapiens) (Q9UQM7 whole entry): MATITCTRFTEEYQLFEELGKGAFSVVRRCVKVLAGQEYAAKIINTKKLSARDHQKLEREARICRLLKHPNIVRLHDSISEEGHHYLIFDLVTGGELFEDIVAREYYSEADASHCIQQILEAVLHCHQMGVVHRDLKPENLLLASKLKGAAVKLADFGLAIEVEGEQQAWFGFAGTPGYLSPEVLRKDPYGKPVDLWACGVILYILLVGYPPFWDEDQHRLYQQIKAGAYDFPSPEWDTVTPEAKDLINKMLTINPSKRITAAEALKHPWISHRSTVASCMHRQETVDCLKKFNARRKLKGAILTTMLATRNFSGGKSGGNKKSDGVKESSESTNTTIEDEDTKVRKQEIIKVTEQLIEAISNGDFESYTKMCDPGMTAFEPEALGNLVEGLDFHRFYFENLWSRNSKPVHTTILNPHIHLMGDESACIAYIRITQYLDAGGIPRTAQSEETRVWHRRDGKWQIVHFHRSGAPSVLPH

[11] = target: Calcium/calmodulin-dependent protein kinase type II subunit alpha (Homo sapiens) (UniProt Q9UQM7); conditions: at 1 µM
[12] = target: Calcium/calmodulin-dependent protein kinase type II subunit delta (Homo sapiens) (UniProt Q13557); conditions: at 0.1 µM
Chain of Calcium/calmodulin-dependent protein kinase type II subunit delta (Homo sapiens) (Q13557 whole entry): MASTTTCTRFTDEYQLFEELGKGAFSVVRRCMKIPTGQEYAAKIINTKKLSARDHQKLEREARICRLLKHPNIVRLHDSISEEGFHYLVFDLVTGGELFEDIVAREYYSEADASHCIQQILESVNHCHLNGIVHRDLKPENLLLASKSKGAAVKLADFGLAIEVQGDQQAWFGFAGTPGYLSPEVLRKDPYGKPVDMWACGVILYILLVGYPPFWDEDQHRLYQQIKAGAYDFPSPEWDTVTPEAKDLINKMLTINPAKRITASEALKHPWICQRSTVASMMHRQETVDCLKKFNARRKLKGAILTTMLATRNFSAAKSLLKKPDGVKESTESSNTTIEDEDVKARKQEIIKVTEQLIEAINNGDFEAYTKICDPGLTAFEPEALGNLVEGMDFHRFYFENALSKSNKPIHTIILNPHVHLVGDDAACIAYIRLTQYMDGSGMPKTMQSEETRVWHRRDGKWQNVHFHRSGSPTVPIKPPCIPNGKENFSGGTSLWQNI

[13] = target: Calcium/calmodulin-dependent protein kinase type II subunit delta (Homo sapiens) (UniProt Q13557); conditions: at 1 µM
[14] = target: T4, Calcium/calmodulin-dependent protein kinase type IV (Homo sapiens) (UniProt Q16566); conditions: at 0.1 µM
T4 sequence (whole entry): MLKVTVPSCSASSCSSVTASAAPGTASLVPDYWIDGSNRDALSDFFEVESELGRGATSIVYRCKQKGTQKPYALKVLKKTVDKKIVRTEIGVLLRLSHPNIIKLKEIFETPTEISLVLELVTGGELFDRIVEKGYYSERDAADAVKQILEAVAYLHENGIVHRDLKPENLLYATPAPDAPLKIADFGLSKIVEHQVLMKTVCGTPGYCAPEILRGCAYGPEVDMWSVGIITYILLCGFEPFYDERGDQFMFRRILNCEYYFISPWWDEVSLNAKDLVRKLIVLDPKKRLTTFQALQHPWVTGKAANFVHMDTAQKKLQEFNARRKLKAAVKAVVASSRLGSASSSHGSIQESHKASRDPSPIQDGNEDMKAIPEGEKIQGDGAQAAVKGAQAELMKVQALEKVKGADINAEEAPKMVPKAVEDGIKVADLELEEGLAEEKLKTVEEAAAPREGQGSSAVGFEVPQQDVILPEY

[15] = target: T4, Calcium/calmodulin-dependent protein kinase type IV (Homo sapiens); conditions: at 1 µM
[16] = target: T5, Serine/threonine-protein kinase Chk1 (Homo sapiens) (UniProt O14757); conditions: at 0.1 µM
T5 sequence (whole entry): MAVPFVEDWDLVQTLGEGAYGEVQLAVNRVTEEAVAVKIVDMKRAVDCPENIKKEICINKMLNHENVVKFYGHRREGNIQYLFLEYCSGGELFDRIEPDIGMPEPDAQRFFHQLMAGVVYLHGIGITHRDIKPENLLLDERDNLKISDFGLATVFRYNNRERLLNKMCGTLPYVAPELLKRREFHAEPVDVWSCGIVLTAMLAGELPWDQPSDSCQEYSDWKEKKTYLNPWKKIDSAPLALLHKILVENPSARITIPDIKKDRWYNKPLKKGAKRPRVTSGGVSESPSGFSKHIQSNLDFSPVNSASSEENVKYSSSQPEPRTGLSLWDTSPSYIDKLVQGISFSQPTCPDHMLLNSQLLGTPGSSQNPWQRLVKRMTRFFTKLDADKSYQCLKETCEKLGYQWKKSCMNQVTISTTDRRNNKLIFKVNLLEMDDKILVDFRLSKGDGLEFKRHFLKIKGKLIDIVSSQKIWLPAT

[17] = target: T5, Serine/threonine-protein kinase Chk1 (Homo sapiens); conditions: at 1 µM
[18] = target: Serine/threonine-protein kinase Chk2 (Homo sapiens) (UniProt O96017); conditions: at 0.1 µM
Chain of Serine/threonine-protein kinase Chk2 (Homo sapiens) (O96017 whole entry): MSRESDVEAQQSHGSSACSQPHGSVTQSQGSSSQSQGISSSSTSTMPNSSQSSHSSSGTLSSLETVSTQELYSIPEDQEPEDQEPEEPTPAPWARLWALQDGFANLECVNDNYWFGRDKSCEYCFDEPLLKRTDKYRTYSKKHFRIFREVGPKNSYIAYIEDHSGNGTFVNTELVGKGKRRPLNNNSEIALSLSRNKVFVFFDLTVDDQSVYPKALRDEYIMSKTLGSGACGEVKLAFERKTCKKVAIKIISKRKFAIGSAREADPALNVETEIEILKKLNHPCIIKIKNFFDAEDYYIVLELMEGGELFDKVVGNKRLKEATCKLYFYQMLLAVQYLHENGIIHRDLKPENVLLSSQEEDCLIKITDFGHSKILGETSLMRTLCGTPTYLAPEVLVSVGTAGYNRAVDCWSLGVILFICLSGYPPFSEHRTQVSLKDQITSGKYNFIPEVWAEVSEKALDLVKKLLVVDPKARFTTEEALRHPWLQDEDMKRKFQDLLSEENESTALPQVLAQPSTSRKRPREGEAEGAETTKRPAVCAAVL

[19] = target: Serine/threonine-protein kinase Chk2 (Homo sapiens) (UniProt O96017); conditions: at 1 µM
[20] = target: Death-associated protein kinase 1 (Homo sapiens) (UniProt P53355); conditions: at 0.1 µM;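 note: reported figure is the mean inhibition of DAPK1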
Chain of Death-associated protein kinase 1 (Homo sapiens) (P53355 whole entry, looked up): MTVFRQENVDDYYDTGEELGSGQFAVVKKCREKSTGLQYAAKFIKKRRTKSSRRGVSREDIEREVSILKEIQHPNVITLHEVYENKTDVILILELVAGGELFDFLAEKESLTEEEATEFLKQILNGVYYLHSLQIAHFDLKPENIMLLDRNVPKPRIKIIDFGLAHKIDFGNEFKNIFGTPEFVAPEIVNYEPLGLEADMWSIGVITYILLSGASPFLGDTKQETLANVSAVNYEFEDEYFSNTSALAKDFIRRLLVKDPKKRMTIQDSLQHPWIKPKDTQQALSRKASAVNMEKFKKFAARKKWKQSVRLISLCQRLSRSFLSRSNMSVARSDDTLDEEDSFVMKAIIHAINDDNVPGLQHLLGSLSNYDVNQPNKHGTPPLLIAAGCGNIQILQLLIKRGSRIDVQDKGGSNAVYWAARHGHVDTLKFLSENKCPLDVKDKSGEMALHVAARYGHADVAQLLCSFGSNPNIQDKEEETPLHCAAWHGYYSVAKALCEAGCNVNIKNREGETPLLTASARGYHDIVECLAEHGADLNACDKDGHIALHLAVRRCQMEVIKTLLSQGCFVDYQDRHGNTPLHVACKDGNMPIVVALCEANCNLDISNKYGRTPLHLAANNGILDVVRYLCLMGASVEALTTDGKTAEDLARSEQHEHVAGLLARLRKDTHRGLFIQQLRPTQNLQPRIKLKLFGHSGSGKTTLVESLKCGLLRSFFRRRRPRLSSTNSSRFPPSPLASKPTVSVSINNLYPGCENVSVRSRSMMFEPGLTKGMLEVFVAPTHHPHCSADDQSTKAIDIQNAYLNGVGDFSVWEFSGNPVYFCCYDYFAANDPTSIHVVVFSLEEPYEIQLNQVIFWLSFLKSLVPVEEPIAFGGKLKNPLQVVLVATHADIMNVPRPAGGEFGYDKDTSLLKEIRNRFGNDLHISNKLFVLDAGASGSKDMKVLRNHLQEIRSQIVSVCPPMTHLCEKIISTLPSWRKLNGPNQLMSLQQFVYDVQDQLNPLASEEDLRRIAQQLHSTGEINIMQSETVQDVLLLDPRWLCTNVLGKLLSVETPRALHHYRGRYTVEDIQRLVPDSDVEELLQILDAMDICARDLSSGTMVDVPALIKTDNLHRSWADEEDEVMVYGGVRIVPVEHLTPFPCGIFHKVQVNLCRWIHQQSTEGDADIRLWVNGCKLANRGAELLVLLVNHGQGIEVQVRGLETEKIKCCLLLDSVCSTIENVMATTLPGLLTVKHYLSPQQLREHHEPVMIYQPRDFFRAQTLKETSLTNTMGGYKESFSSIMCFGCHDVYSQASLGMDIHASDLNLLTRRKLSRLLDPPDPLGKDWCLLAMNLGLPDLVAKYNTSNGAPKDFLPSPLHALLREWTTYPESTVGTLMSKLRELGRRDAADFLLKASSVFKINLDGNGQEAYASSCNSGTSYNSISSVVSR

Chain of 5'-AMP-activated protein kinase catalytic subunit alpha-2 (Homo sapiens) (P54646 whole entry, looked up): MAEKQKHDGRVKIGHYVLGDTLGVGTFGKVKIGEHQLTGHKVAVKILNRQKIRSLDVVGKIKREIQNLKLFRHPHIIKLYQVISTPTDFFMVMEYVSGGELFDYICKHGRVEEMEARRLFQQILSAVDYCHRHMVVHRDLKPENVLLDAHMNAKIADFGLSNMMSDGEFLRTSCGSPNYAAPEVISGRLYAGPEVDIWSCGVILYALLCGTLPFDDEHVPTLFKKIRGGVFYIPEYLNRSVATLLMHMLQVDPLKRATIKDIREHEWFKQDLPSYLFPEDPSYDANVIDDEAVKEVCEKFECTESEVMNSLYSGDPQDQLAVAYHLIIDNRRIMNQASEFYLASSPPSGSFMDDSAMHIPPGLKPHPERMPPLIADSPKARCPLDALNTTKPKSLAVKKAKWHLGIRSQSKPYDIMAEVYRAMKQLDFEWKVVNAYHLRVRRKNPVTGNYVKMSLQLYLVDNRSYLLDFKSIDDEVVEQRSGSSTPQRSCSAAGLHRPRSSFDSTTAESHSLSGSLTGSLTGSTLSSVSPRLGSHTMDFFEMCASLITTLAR

Row | Compound | inhibition [1] [%] | inhibition [2] [%] | inhibition [3] [%] | inhibition [4] [%] | inhibition [5] [%] | inhibition [6] [%] | inhibition [7] [%] | inhibition [8] [%] | inhibition [9] [%] | inhibition [10] [%] | inhibition [11] [%] | inhibition [12] [%] | inhibition [13] [%] | inhibition [14] [%] | inhibition [15] [%] | inhibition [16] [%] | inhibition [17] [%] | inhibition [18] [%] | inhibition [19] [%] | inhibition [20] [%]
1 | Fc1ccc(-c2c(-c3ccncc3)nc3n2CCS3)cc1 | 4.29 | -0.3 | 1.86 | -0.79 | 0.97 | 0.47 | 3.65 | 2.44 | -0.09 | 0.37 | 0.88 | 1.78 | 2.01 | 1.18 | -0.25 | 0.42 | 2.88 | 1.49 | 0.52 | -0.64
2 | NC(=O)Cc1ccccc1Oc1nccc(-c2c(-c3ccc(F)cc3)ncn2C2CCNCC2)n1 | 2.59 | 0.84 | 2.97 | 4.71 | 6.12 | 4.74 | 5.25 | 0.63 | 1.65 | 2.81 | 2.07 | 2.62 | 2.58 | 0.99 | -0.11 | 0.75 | 5.68 | 4.2 | 6.05 | 2.51
3 | FC(F)(F)c1cccc(Nc2nccc(-c3cnn4nc(-c5ccccc5)ccc34)n2)c1 | 2.89 | -0.22 | 4.2 | -0.11 | 4.72 | 1.87 | 2.68 | 0.17 | 0.28 | 0.97 | -0.96 | 0.96 | -1.12 | 1.79 | -1.25 | 3.93 | 1.39 | 0.57 | 1.27 | 3.36
4 | C[C@@H](Oc1cc(-n2cnc3ccc(OC4CCN(C)CC4)cc32)sc1C(N)=O)c1ccccc1Cl | 9.02 | 22 | 66.8 | 27.6 | 58 | 37.9 | 70.8 | -0.95 | 3.84 | 2.57 | 14.4 | 10.2 | 44.3 | -2.92 | 2.05 | 0.96 | 7.85 | 3.23 | 5.06 | 3.53
5 | COc1cc2ncn(-c3cc(OCCc4ccccc4)c(C(N)=O)s3)c2cc1OC | 1.32 | 1.92 | 9.13 | 41.5 | 76.9 | 58.3 | 80.3 | 0.21 | 1.85 | 1.3 | 2.38 | 2.83 | 3.66 | 1.62 | 0.6 | 1.61 | 7.39 | 1.58 | 4.01 | 2.25
6 | C/C(Nc1ccc(S(N)(=O)=O)cc1)=C1/C(=O)Nc2ccccc21 | 4.96 | 6.3 | 34 | 1.67 | 18.9 | 4.55 | 31.1 | -0.31 | -0.55 | -4.87 | -2.07 | -2.27 | 3.2 | -2.35 | -0.89 | 4.5 | 10.1 | -0.44 | 14.5 | 1.47
7 | COc1cc2ncn(-c3cc(OCc4cccs4)c(C(N)=O)s3)c2cc1OC | 5.5 | 20.1 | 63.2 | 9 | 50 | 16.6 | 60.6 | 0.15 | 0.12 | 2.87 | 1.67 | 0.52 | 2.97 | -3.4 | -4.06 | 1.35 | 3.75 | 2.01 | 5.81 | 0.06
